RORg inh – ROR gamma (mouse) transcription inhibition | P51450 | Drosophila S2 Gal4-RORgamma UAS-luciferase reporter, 20 h | Potency, µM (titrated, usually from 53.6 µM), hits mostly inhibitors | 310,000 compounds, 5.4% hits; note: nearly all actives have a fitted effect of over 60% in size
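Read-out: Photinus luciferase luminescence; inhibitors lower reporter signal. Insect Schneider cells with Gal4-ROR gamma fusion under metallothionein promoter, UAS reporter; 700 uM final copper sulfate induction, 20 hr, ambient temperature.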
GLP-1R agonist – activates the human GLP-1 receptor; AID 624172; Potency, µM (doses to about 45.6 µM), usual class: activators; 380,000 compounds, 0.007% hits; P43220; HEK293 GLP-1R CRE-luciferase, luminescence, 4-6 h; cells express a hypersensitive GLP-1R form
Target sequence (P43220 whole entry, looked up): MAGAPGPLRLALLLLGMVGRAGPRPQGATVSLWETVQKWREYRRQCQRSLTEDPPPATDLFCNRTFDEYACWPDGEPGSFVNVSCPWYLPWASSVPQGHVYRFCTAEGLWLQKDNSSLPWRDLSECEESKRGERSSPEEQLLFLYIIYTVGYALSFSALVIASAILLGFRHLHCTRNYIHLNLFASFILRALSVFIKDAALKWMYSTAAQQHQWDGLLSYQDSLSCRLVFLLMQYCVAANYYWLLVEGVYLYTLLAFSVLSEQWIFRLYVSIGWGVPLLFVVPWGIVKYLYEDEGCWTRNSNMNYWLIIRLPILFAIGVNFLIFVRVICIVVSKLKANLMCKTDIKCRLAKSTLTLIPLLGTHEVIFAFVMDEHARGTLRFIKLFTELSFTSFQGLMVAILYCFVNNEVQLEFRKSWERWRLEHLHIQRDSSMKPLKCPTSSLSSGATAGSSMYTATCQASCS
HEK293 tox – cytotoxicity in counter-screen for GLP-1R inverse agonists; Potency, µM (top dose mostly 38.3 µM), actives largely listed as inhibitors; AID 624418; 410,000 compounds, 0.13% hits; HEK293 cAMP-luciferase reporter cells, luminescence, 24 h;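 note: loss of luciferase light is scored as toxicity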
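To flag toxic compounds, the library was rerun on cells for 24 hr at 37 deg C and 5% CO2. Viability-linked luminescence was captured 12 min after adding luciferase detection reagent.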
Gal4-VP16 FLuc – counter-screen for ROR gamma inhibitors: Gal4-VP16 reporter | Drosophila S2 Gal4-VP16 UAS-luciferase, luminescence, 20 h | Potency, µM (top dose mostly 53.6 µM), most hits filed as inhibitors | 310,000 compounds, 3.5% hits | AID 2546;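 note: Gal4-VP16 expression switched on by copper sulfate through the metallothionein promoter; nearly all actives have a fitted effect of over 50% in size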
GLP-1R inv ag – acts as inverse agonist at human GLP-1 receptor; 410,000 compounds, 1.6% hits; Potency, µM (doses to about 38.3 µM), most hits filed as inhibitors; AID 624417; HEK293 GLP-1R CRE-luciferase, luminescence, 24 h; GLP-1R form is constitutively active; P43220; note: nearly all actives have a fitted effect of over 55% in size
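Assay principle: reduced luminescence from a cAMP-responsive reporter in HEK293 cells co-expressing a constitutively active GLP-1R. Conditions: 24 hr compound incubation, 37 deg C, 5% CO2.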
A number is an active result; – = inactive; ? = inconclusive; · = not tested or not shown; [ ] = remark or other dose. Compounds with a hit are over-represented: about 5.9% of the library has one in this group of screens. Calls come from the whole dose curve; as a rule, active = well fitted curve in the direction sought with a large enough effect; inconclusive = small, poorly fitted or top-dose-only effect, or another doubt; inactive = no such curve, though single readings can be large; an effect the other way counts as inactive or inconclusive.

SMILES	RORg inh	GLP-1R agonist	HEK293 tox	Gal4-VP16 FLuc	GLP-1R inv ag
CCC(=O)C(C(=O)OC)[C@H](CCc1ccccc1)NC(=O)OC (stereo partly specified)	–	·	·	–	·
CC(=O)OC1CCC2(C)C(COc3ccc4ccc(=O)oc4c3)C(C)(O)CCC2C1(C)C (stereo unspecified)	?	–	–	–	11.2µM
O=C(N/N=C/c1cc(Br)c(O)c(Br)c1O)c1ccc2c(c1)OCCO2	4.47µM	–	–	3.16µM	?
O=C1c2cccc(Cl)c2C(=O)c2c1cccc2N1CCCC1	·	–	?	·	6.3µM
COCCCn1c(-c2ccccc2Cl)n[nH]c1=S	15.8µM	–	–	?	–
O=C(CN1CCN(CC(=O)Nc2ccc(OCc3ccccc3)cc2)CC1)Nc1ccc(F)cc1	·	–	–	·	8.9µM
Cc1nc2c(sc(=S)n2Cc2ccco2)c(=O)n1CC(=O)Nc1ccccc1F	–	–	–	–	?
Clc1ccc2c(c1)c1ccccc1n2CN1CCOCC1	–	–	–	–	?
Cc1nnc(C(C)C)n1C1C[C@H]2CC[C@@H](C1)N2CC[C@H](NC(=O)C1CCC(F)(F)CC1)c1ccccc1 (stereo partly specified)	·	–	·	·	·
Fc1ccc(-c2nc3ccc(Br)cn3c2Cc2ccccc2)cc1	·	–	–	·	8.9µM
O=C(Nc1ccc(Nc2ccccc2)cc1)c1cc([N+](=O)[O-])ccc1Cl	–	–	–	?	3.2µM
C#CCN1C(=O)S/C(=C\c2ccc(-c3ccc(Cl)c(C(=O)O)c3)o2)C1=O	–[1.91 µM]	–	–	1.3µM	–
O=c1c(Cc2ccc(F)cc2)c(O)ccn1Cc1cccc(Cl)c1	?	–	–	–	7.94µM
Cc1ccccc1-c1nc(CN2CCCC2c2ccc(F)cc2)c(C)o1 (stereo unspecified)	–	–	–	–	?
O=C(NC(=S)Nc1nc(-c2ccccc2)cs1)c1cccnc1	4µM	–	–	–	–
CC(C)CNc1nc(C#N)nc(Nc2ccccc2)n1	·	·	·	–	·
COc1ccccc1N1CN(CCc2ccccc2)CNC1=S	–	–	–	?	–
COc1ncc2nc(-c3ccccc3)c(=O)n(C3CC3)c2n1	–	·	·	–	·
Cc1cc(Cl)ccc1NC(=O)NC1CCN(S(=O)(=O)c2ccc(F)cc2)CC1	–	–	?	–	6.3µM
CCCn1nnc(NC(=O)COc2ccc(Cl)cc2)n1	–	–	–	–	–
CC(NC(=O)NC12CC3CC(CC(C3)C1)C2)c1ccc2c(c1)OCO2 (stereo unspecified)	–	–	–	–	11µM
Cc1noc(C)c1C(=O)N1CCC[C@@]2(CCN(c3ccccn3)C2)C1	–	·	·	–	·
Cc1ccc(/C=N/Nc2nc(C(C)(C)C)cs2)o1	–	–	–	–	?
CC(=O)c1cccc(Nc2ncnc3c2cnn3-c2cccc(Cl)c2)c1	·	·	–	·	–
COc1ccc(Cl)cc1C(=O)NNC(=S)NC(=O)c1cc(-c2ccc(Cl)cc2)nc2ccccc12	1.3µM	–	–	?	–
SMILES	RORg inh	GLP-1R agonist	HEK293 tox	Gal4-VP16 FLuc	GLP-1R inv ag
CCc1ccc(NC(=O)Cn2cc(S(=O)(=O)c3ccc(F)cc3)c(=O)c3cc(OC)ccc32)cc1	·	–	–	·	–
Cc1c(Cl)cccc1NS(=O)(=O)c1ccccc1	·	–	–	·	10µM
O=C(N/N=C/c1cccc(NC(=O)c2ccc(Cl)cc2)c1)c1cccc(O)c1	–	–	–	–	?
CCCCOc1ccc(NC(=O)CSc2ccc(C(=O)O)cn2)cc1	·	·	–	·	–
COc1cc(OC)cc(C(=O)Nc2ccc(Nc3ccccc3)cc2)c1	–	–	–	–	11µM
O=C(Nc1ccc(Nc2ccccc2)cc1)c1ccc(Cl)cc1Cl	·	–	–	·	8.9µM
Cc1ccc(-c2cc(-c3ccc(F)cc3)n[nH]2)c(O)c1	5.62µM	–	–	7.08µM	?
CCC(C(=O)N1CCN(c2cccc(Cl)c2)CC1)c1ccccc1 (stereo unspecified)	–	–	–	–	5.01µM
COc1ccc(-c2oc3ncn4nc(COc5ccccc5C)nc4c3c2-c2ccc(OC)cc2)cc1	·	·	–	·	–
Cc1ccc(OCC(=O)OCc2cc(=O)n3c(C)csc3n2)cc1	·	·	–	·	–
CC(=O)Nc1ccc(C(=O)Nc2ccc3c(c2)OCO3)cc1	?	–	–	–	–
CC1(c2ccccc2)O[C@@H]2C[C@H]3[C@@H]4CCC5=CC(=O)C=C[C@]5(C)[C@@]4(F)[C@@H](O)C[C@]3(C)[C@]2(C(=O)CO)O1 (stereo partly specified)	?	–	–	–	7.9µM
CC1CCN(c2ccccc2NC(=S)NC(=O)c2ccc(-c3cccc([N+](=O)[O-])c3)o2)CC1	1µM	–	–	–	–
CCOc1ccc(-c2cc(C(=O)N3CCC(C)CC3)c3ccccc3n2)cc1	·	–	–	·	–
C=CCn1c(-c2ccc(Cl)cc2)cnc1SC(C)C(N)=O (stereo unspecified)	7.94µM	–	–	?	–
O=C(/C=C/c1ccccc1Cl)Nc1ccccc1	2µM	–	–	?	?
COc1ccccc1CCNC(=O)C(=O)NCC(c1ccco1)S(=O)(=O)c1ccc(C)cc1 (stereo unspecified)	·	·	–	·	–
O=C1O[C@H]2[C@@H](OC(O)[C@@H]2O)[C@H]1O (stereo partly specified)	·	–	·	·	·
CCN(CC)CCn1c(=N)n(CCO)c2ccccc21	–	–	–	–	–
S=C(NCc1ccccc1)NCc1cccc(Cl)c1	10µM	–	?	?	?
CC1CN(CN2C(=O)c3ccccc3C2=O)CC(C)O1 (stereo unspecified)	–	–	–	12.6µM	–
Cc1cccc2nc(-c3cccc(NS(=O)(=O)c4ccccc4)c3)cn12	·	·	–	·	–
Oc1cccc(C2c3[nH]c4ccccc4c3CCN2Cc2ccc3c(c2)CCO3)c1 (stereo unspecified)	–	–	?	–	2.82µM
Cn1c(SCC(=O)c2ccc(F)cc2)nnc1-c1ccccc1Br	·	–	–	·	?
CC(=O)Nc1ccc(-c2nnc(SCC(=O)c3ccc([N+](=O)[O-])cc3)o2)cc1	·	–	–	·	–
SMILES	RORg inh	GLP-1R agonist	HEK293 tox	Gal4-VP16 FLuc	GLP-1R inv ag
CCn1nnc(NC(=O)c2cccnc2)n1	–	–	–	–	–
C[C@@]12CCC(O)C[C@H]1CCc1ccccc12 (stereo partly specified)	–	·	·	–	·
FC(F)(F)c1ccc2c(c1)[nH]c(=S)n2C1CC1	1.4µM	–	–	?	?
Nc1ccc(C#Cc2ccccc2)cc1	–	–	?	–	–
C/C(=N\NC(=S)NCc1ccccc1)c1ccccc1F	1.3µM	–	?	–	?
Cc1ccc(NS(=O)(=O)c2ccc3nc(-c4ccccc4)[nH]c3c2)c(Cl)c1	·	–	–	·	?
CCCCCC(=O)NNC1=NCC(Cc2cccc(Cl)c2)S1 (stereo unspecified)	0.794µM	–	–[7.66 µM]	5.01µM	–[7.66 µM]
Cc1ccc(-n2[nH]c(C)c(/C=N/NC(=O)c3ccc([N+](=O)[O-])cc3)c2=O)c(C)c1	1.78µM	·	·	5.01µM	·
Cc1cc2nnc(SCc3ccc(F)cc3)n2c2ccccc12	·	–	–	·	–

Bioassay records deposited in PubChem by National Center for Advancing Translational Sciences (NCATS).
